Results: PubChem BioAssay (NCATS)
Inconclusive results are not listed. Where a call stands in place of a potency, no number is given. The source made the active and inactive calls. Calls follow the shape of the full dose curve.

Assays:
[1] = Primary qHTS for inhibitors of SARS-S pseudo-typed particle cell entry (AID 1479145); settings: SARS-S pseudotyped particle cell entry, luciferase reporter; series mostly up to 57.1 µM; also: nearly all actives have a fitted effect of over 45% in size; also: potency is read from the fitted curve at half-maximal effect
[2] = Primary qHTS for Huh7 cytotoxicity: counterscreen for inhibitors of MERS-S pseudotyped particle cell entry (AID 1479147); settings: cell viability read-out; series mostly up to 57.1 µM

SMILES | Potency [1] | Potency [2]
CC12CC3CC(C)(C1)CC(N)(C3)C2 | inactive | inactive
c1cnc2cc3c(cc2n1)C1CNCC3C1 | inactive | inactive
CN(C)CCOC(c1ccc(Cl)cc1)c1ccccn1 (configuration not stated) | inactive | inactive
NC(=O)N/N=C/c1ccc([N+](=O)[O-])o1 | inactive | 
CCCCNc1ccc(C(=O)OCCOCCOCCOCCOCCOCCOCCOCCOCCOC)cc1 | inactive | inactive
Cc1cn[nH]c1 | inactive | inactive
CCCC(CCC)C(=O)O | inactive | inactive
Cc1nc(-c2ccc(OCC(C)C)c(C#N)c2)sc1C(=O)O | inactive | inactive
COC(=O)C1=C(C)NC(C)=C(C(=O)OCC(C)C)C1c1ccccc1[N+](=O)[O-] (configuration not stated) | 35.5 µM (active) | 
O=C(c1ccc(OCCN2CCCCC2)cc1)c1c(-c2ccc(O)cc2)sc2cc(O)ccc12 | 20 µM (active) | 
Clc1ccc2c(c1)C(N1CCNCC1)=Nc1ccccc1O2 | inactive | inactive
Nc1nc2c(ncn2COC(CO)CO)c(=O)[nH]1 | inactive | inactive
Oc1ccc(C2CNCCc3c2cc(O)c(O)c3Cl)cc1 (configuration not stated) | inactive | inactive
CN(C)CCc1c[nH]c2ccc(CS(=O)(=O)N3CCCC3)cc12 | inactive | inactive
Oc1cn2c(n1)Nc1ccc(Cl)c(Cl)c1C2 | inactive | inactive
CC(=O)N(O)CCCCCNC(=O)CCC(=O)N(O)CCCCCNC(=O)CCC(=O)N(O)CCCCCN | inactive | 
CC(C)C[C@H](NC(=O)[C@H](Cc1ccccc1)NC(=O)c1cnccn1)B(O)O | inactive | 
NS(=O)(=O)c1cc2c(cc1Cl)NC=NS2(=O)=O | inactive | inactive
CNCC[C@@H](Oc1ccccc1C)c1ccccc1 | inactive | 
CC(C)Oc1ccc2c(=O)c(-c3ccccc3)coc2c1 | inactive | 
Cc1ccc(-n2[nH]c(C)c(N=Nc3cccc(-c4cccc(C(=O)O)c4)c3O)c2=O)cc1C | inactive | 
O[C@@H](c1cc(C(F)(F)F)nc2c(C(F)(F)F)cccc12)[C@H]1CCCCN1 | inactive | 
COc1c(C)c2c(c(O)c1C/C=C(\C)CCC(=O)O)C(=O)OC2 | inactive | 
Nc1nnc(-c2cccc(Cl)c2Cl)c(N)n1 | inactive | inactive
CCOC(=O)c1ncn2c1CN(C)C(=O)c1cc(F)ccc1-2 | inactive | inactive

SMILES | Potency [1] | Potency [2]
CCCSc1ccc2nc(NC(=O)OC)[nH]c2c1 | inactive | inactive
N=c1nc(N2CCCCC2)cc(N)n1O | inactive | inactive
CCCCN1C[C@H](O)[C@@H](O)[C@H](O)[C@H]1CO | inactive | inactive
CCOC(=O)C1=C(C)NC(C)=C(C(=O)OC)C1c1cccc(Cl)c1Cl (configuration not stated) | inactive | inactive
Nc1nc(N)c2nc(-c3ccccc3)c(N)nc2n1 | inactive | 
OCCN1CCN(CCCN2c3ccccc3Sc3ccc(Cl)cc32)CC1 | 14.1 µM (active) | 
O=C1OCCN1/N=C/c1ccc([N+](=O)[O-])o1 | inactive | inactive
CCCN(CCC)CCc1cccc2c1CC(=O)N2 | inactive | inactive
Cc1nc(Nc2ncc(C(=O)Nc3c(C)cccc3Cl)s2)cc(N2CCN(CCO)CC2)n1 | inactive | inactive
C[C@@H](O)[C@H]1C(=O)N2C(C(=O)O)=C(S[C@@H]3CN[C@H](C(=O)N(C)C)C3)[C@H](C)[C@H]12 | inactive | inactive
Cc1cnc(C(=O)NCCc2ccc(S(=O)(=O)NC(=O)NC3CCCCC3)cc2)cn1 | inactive | inactive
O=NN(CCCl)C(=O)NC1CCCCC1 | inactive | inactive
CC#C[C@]1(O)CC[C@H]2[C@@H]3CCC4=CC(=O)CCC4=C3[C@@H](c3ccc(N(C)C)cc3)C[C@@]21C | inactive | inactive
CCCCCOC(=O)Nc1nc(=O)n([C@@H]2O[C@H](C)[C@@H](O)[C@H]2O)cc1F | inactive | inactive
COC(c1ccccc1)(c1ccccc1)[C@H](Oc1nc(C)cc(C)n1)C(=O)O | inactive | inactive
NS(=O)(=O)Cc1noc2ccccc12 | inactive | inactive
CN(C)CCCN1c2ccccc2CCc2ccc(Cl)cc21 | 28.2 µM (active) | inactive
CC1(C)O[C@@H]2[C@@H](CO[C@@]3(COS(N)(=O)=O)OC(C)(C)O[C@@H]23)O1 | inactive | inactive
NCCC(O)(P(=O)(O)O)P(=O)(O)O | inactive | inactive
COc1cc2nc(N3CCN(C(=O)C4CCCO4)CC3)nc(N)c2cc1OC (configuration not stated) | inactive | inactive
CCC1(c2ccccc2)C(=O)NCNC1=O | inactive | inactive
CCN(CC)CCNC(=O)c1cc(Cl)c(N)cc1OC | inactive | inactive
C1N2CN3CN1CN(C2)C3 | inactive | inactive
Nc1nc(F)nc2c1ncn2[C@@H]1O[C@H](CO)[C@@H](O)[C@@H]1O | inactive | inactive
Cc1ccccc1N1C(=O)c2cc(S(N)(=O)=O)c(Cl)cc2NC1C (configuration not stated) | inactive | inactive

SMILES | Potency [1] | Potency [2]
CCOC(=O)[C@H](CCc1ccccc1)N[C@@H](C)C(=O)N1Cc2ccccc2C[C@H]1C(=O)O | inactive | inactive
NC(=Nc1ccccc1)Nc1ccccc1 | inactive | inactive
Cc1cccc(C)c1OCC(C)N (configuration not stated) | inactive | inactive
CCN(C)C(=O)Oc1cccc([C@H](C)N(C)C)c1 | inactive | inactive
COc1ccc(Cl)cc1C(=O)NCCc1ccc(S(=O)(=O)NC(=O)NC2CCCCC2)cc1 | inactive | inactive
CC(C)(C)NC(=O)[C@H]1CC[C@H]2[C@@H]3CC[C@H]4NC(=O)C=C[C@]4(C)[C@H]3CC[C@]12C | inactive | inactive
O[C@@H]1CO[C@H]2[C@@H]1OC[C@@H]2O | inactive | inactive
CC1Cc2ccccc2N1NC(=O)c1ccc(Cl)c(S(N)(=O)=O)c1 (configuration not stated) | inactive | inactive
CC(C)NCC(O)COc1cccc2[nH]ccc12 (configuration not stated) | inactive | inactive
CC(=O)N[C@@H](CS)C(=O)O | inactive | inactive
O=C(O)CCNC(=O)c1ccc(N=Nc2ccc(O)c(C(=O)O)c2)cc1 | inactive | inactive
NCCCC(O)(P(=O)(O)O)P(=O)(O)O | inactive | inactive
Cc1ccc2c(n1)Oc1ccc(C(C)C(=O)OCC(=O)N(C)C)cc1C2 (configuration not stated) | inactive | inactive
CC[C@]1(O)C[C@H]2CN(CCc3c([nH]c4ccccc34)[C@@](C(=O)OC)(c3cc4c(cc3OC)N(C=O)[C@H]3[C@@](O)(C(=O)OC)[C@H](OC(C)=O)[C@]5(CC)C=CCN6CC[C@]43[C@@H]65)C2)C1 | inactive | inactive
CN(C)c1nc(N(C)C)nc(N(C)C)n1 | inactive | inactive
Cc1ncc([N+](=O)[O-])n1CCO | inactive | inactive
O=c1c(O)c(-c2ccc(O)c(O)c2)oc2cc(O)cc(O)c12 | inactive | inactive
Nc1nc2c(ncn2COCCO)c(=O)[nH]1 | inactive | inactive
Nc1cccc2c1CN(C1CCC(=O)NC1=O)C2=O (configuration not stated) | inactive | inactive
CN1C(=O)CC(C)(c2ccccc2)C1=O (configuration not stated) | inactive | inactive
NC(=O)c1cn(Cc2c(F)cccc2F)nn1 | inactive | inactive
CCOC(=O)N1CCC(=C2c3ccc(Cl)cc3CCc3cccnc32)CC1 | inactive | inactive
Cc1ccc(NC(=O)c2ccc(CN3CCN(C)CC3)cc2)cc1Nc1nccc(-c2cccnc2)n1 | 12.6 µM (active) | inactive
CN(C)/N=N/c1nc[nH]c1C(N)=O | inactive | inactive
CS(=O)(=O)OCCCCOS(C)(=O)=O | inactive | inactive

SMILES | Potency [1] | Potency [2]
Clc1ccc(C(c2ccccc2Cl)C(Cl)Cl)cc1 (configuration not stated) | inactive | inactive
CCC[C@H](N[C@@H](C)C(=O)N1[C@H](C(=O)O)C[C@@H]2CCCC[C@@H]21)C(=O)OCC | inactive | inactive
Cn1cnc([N+](=O)[O-])c1Sc1ncnc2nc[nH]c12 | inactive | inactive
Cc1[nH]c(=O)c(C#N)cc1-c1ccncc1 | inactive | inactive
C[C@](N)(Cc1ccc(O)c(O)c1)C(=O)O | inactive | inactive
CNS(=O)(=O)Cc1ccc2[nH]cc(CCN(C)C)c2c1 | inactive | inactive
CCc1c2c(nc3ccc(OC(=O)N4CCC(N5CCCCC5)CC4)cc13)-c1cc3c(c(=O)n1C2)COC(=O)[C@]3(O)CC | inactive | inactive
CC(C)(C)NC(=O)[C@@H]1CN(Cc2cccnc2)CCN1C[C@@H](O)C[C@@H](Cc1ccccc1)C(=O)N[C@H]1c2ccccc2C[C@H]1O | inactive | inactive
Cc1cc(C)cc(OCC2CNC(=O)O2)c1 (configuration not stated) | inactive | inactive
O=C(O)COCCN1CCN(C(c2ccccc2)c2ccc(Cl)cc2)CC1 (configuration not stated) | inactive | inactive
Nc1cc(-c2ccncc2)c[nH]c1=O | inactive | inactive
O=C(O)CCCc1ccccc1 | inactive | inactive
Cc1onc(-c2c(Cl)cccc2Cl)c1C(=O)N[C@@H]1C(=O)N2[C@@H]1SC(C)(C)[C@@H]2C(=O)O | inactive | inactive
O=C(NCCN1CCOCC1)c1ccc(Cl)cc1 | inactive | inactive
CCCc1cc(=O)[nH]c(=S)[nH]1 | inactive | inactive
C[n+]1ccccc1/C=N/O | inactive | inactive
CC(=O)OCC(CCn1cnc2cnc(N)nc21)COC(C)=O | inactive | inactive
CN(C)c1cc(NC(=O)CNC(C)(C)C)c(O)c2c1C[C@@H]1C[C@H]3[C@H](N(C)C)C(=O)C(C(N)=O)=C(O)[C@@]3(O)C(=O)C1=C2O | inactive | inactive
C[C@H]1[C@H](NC(=O)/C(=N/OC(C)(C)C(=O)O)c2csc(N)n2)C(=O)N1S(=O)(=O)O (stereo in doubt) | inactive | inactive
COc1cc2c(cc1OC)[C@@H]1CC(=O)[C@@H](CC(C)C)CN1CC2 | inactive | inactive
COC(=O)C(c1ccccc1Cl)N1CCc2sccc2C1 (configuration not stated) | inactive | inactive
CC[C@]1(O)C[C@@H]2CN(CCc3c([nH]c4ccccc34)[C@@](C(=O)OC)(c3cc4c(cc3OC)N(C)[C@H]3[C@@](O)(C(=O)OC)[C@H](OC(C)=O)[C@]5(CC)C=CCN6CC[C@]43[C@@H]65)C2)C1 | inactive | inactive
